Screening data (PubChem)
The list is not random: actives were taken first. Their share in the collection is about 1.8%.
p53ts 39C kill = kills p53ts cells at the nonpermissive temperature; Potency, µM (highest dose often 46.1 µM), without a hit: at the top dose activity change, negative = cell killing, actives largely listed as cytotoxic; AID 902; H1299-p53A138V viability at 39C, ATP luminescence, 24 h; hit rate 1.5% among 130,000; note: % is set by controls: 0 for no effect and ±100 for the full control effect; nearly all actives have a fitted effect of over 55% in size
Imprint erasure = induces erasure of genomic imprints in mouse ES cells; mouse ES Peg3-LacZ reporter, beta-gal luminescence, 40 h; Potency, µM (titrated, usually from 60.7 µM), without a hit: top-dose activity change, positive = activation, hits mostly activators; hit rate 0.02% among 110,000
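Gelatin-coated wells received 300 freshly trypsinized female ES cells with a Peg3LacZ-Neo reporter on the maternal allele, then incubated 40 hours at 37C. BetaGlo was added for 5 minutes at room temperature before a single luminescence read.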
p53ts 32C tox = kills p53ts cells at the permissive temperature; Potency, µM (doses to about 46.1 µM), inactives show at the highest dose activity change, negative = cytotoxicity, usual class: cytotoxic; AID 924; H1299-p53A138V at 32C, ATP luminescence viability, 24 h; hit rate 0.93% among 130,000;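 note: 0% = DMSO and -100% = full killing by reference compound; nearly all actives have a fitted effect of over 55% in size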
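Viability by ATPlite luminescence after 24 h compound treatment (up to 46 uM) at the permissive 32C. Cells are H1299 carrying p53 A138V. Scale runs from DMSO basal to 100 uM tamoxifen as full kill; AC50 from Hill fits.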
IkB signaling = suppresses IkB signaling in ABC-DLBCL reporter cells; Potency, µM (top dose mostly 57.1 µM), for inactives: at the highest dose IkBa stabilization activation; hit rate 0.04% among 110,000; ABC-DLBCL IkBa-CBG/CBR dual luciferase ratio, 4 h; response scale: scaled: untreated 0%, proteasome inhibitor 100%; active = well fitted curve in the direction sought with a large enough effect in the signal ratio, not every such curve was filed as active; inconclusive = small, poorly fitted or top-dose-only effect, or a change in a side signal; the % refers to the signal ratio;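 note: the direction sought is a rising ratio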
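Curves were fitted separately to fusion (green), unfused (red) and ratio luminescence, then classed by r2, magnitude and activity. Cells: OCI-Ly3, 4 h compound plus doxycycline at 37C; 10 uM MG-132 defined full response.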
* = called active by the depositor; ? = inconclusive; . = no result shown; [ ] = dose if it differs, or a comment. Unless noted, calls come from the whole dose curve; as a rule, active = well fitted curve in the direction sought with a large enough effect; inconclusive = small, poorly fitted or top-dose-only effect, or another doubt; inactive = no such curve, though single readings can be large; an effect the other way counts as inactive or inconclusive. Potency is the fitted concentration of half-maximal effect.

SMILES	p53ts 39C kill	Imprint erasure	p53ts 32C tox	IkB signaling
COc1ccc(/C=C/C(=O)Nc2ccc3nc4c(c(Nc5ccc(OC)c(OC)c5)c3c2)CCCC4)cc1	10µM*	-35%[10.9 µM]	11µM*	?
COc1ccc(NC(=O)CSc2ncn(-c3ccccc3)n2)cc1Cl	-7%	-39%	12%	?
COc1cccc(N2CCN(C3OC(=O)c4ccccc43)CC2)c1 (configuration not stated)	21%	-28%	3%	-1%
CN(C)c1ccc(/C=C(\C#N)c2nc3ccccc3c(=O)[nH]2)cc1	0.32µM*	-6%[10.9 µM]	0.32µM*	?
Cc1ccc(Nc2c(-c3c[nH]c4ccccc34)nc3ccccn23)cc1	16µM*	5%[10.9 µM]	?	?
Cn1c(=O)oc2cc(S(=O)(=O)CCC(=O)NCCc3ccccc3)ccc21	9%	8%[10.9 µM]	-1%	?
COc1cccc(-c2nc(SCc3ccc(C)cc3)n3[nH]c(=O)cc3n2)c1	13µM*	?	-1%	-2%
COc1ccc(OCC(=O)Nc2cccc(OC)c2)cc1	-6%	2%	-11%	?
Oc1c(Cl)cc(Cl)c2cccnc12	3.2µM*	-31%	?	.
Fc1ccc(Nc2nc3nonc3nc2Nc2cccc(C(F)(F)F)c2)cc1	13µM*	-25%[10.9 µM]	?	?
CCCCC#CC1C=CC(Oc2ccc(C(=O)OC)cc2)C(COC(=O)OCC)O1 (configuration not stated)	11%[9.22 µM]	.	1%[9.22 µM]	.
COc1ccccc1Cn1cc(C(=O)c2ccc(Cl)cc2)c(=O)c2cc3c(cc21)OCCO3	?	3%[10.9 µM]	-4%	?
Cc1ccc(C)c(-c2nc3ccc(N)cc3[nH]2)c1	-21%	-62%	-12%	?
CCCCN(C)CC(O)Cn1cc(/C=C/C(=O)c2ccc(Br)cc2)c2ccccc21 (configuration not stated)	?	-4%[10.9 µM]	?	?
Cn1nc(C(=O)N2CCN(c3ccc(F)cc3)CC2)c2c1-c1ccccc1SC2	20µM*	-10%[10.9 µM]	?	0%
CCCN1C(=O)C(Cc2nc3ccccc3c(=O)n2CC)c2cc(Br)ccc21 (configuration not stated)	10µM*	-26%[10.9 µM]	17%	?
COc1ccc(-c2cc3nc4n(c(=O)c3s2)CCC4)cc1	5µM*	-89%	5µM*	3%
CCN1CCN(c2cc(C)c3cc(NC(=O)c4cccc(Cl)c4)ccc3n2)CC1	2.5µM*	2%[10.9 µM]	14µM*	?
COc1ccc(Cn2c(CCC(=O)Nc3ccc(C)cc3)nc3cccnc32)cc1	-26%	-14%[10.9 µM]	7%	0%
OCc1cc(C(O)CNCCCCCCOCCCCc2ccccc2)ccc1O (configuration not stated)	13µM*	-55%	?	.
O=c1[nH]c2c(s1)C(c1ccccc1)C1C3CCC(C3)C1S2 (configuration not stated)	3%	-11%	-12%	?
COc1cccc(NC(=S)N/N=C2/CCCCc3ccccc32)c1	22µM*	.	?	.
Cc1ccc2[nH]c(C)c(CN(C)C3CCN(C)CC3)c(=O)c2c1	-8%	-4%	-13%	-4%
CCc1ccc2oc(-c3cc(N)ccc3Cl)nc2c1	10µM*	-76%	?	?
Clc1ccc(-c2nc(-c3ccccn3)no2)cc1Cl	7.9µM*	-65%	5µM*	?
SMILES	p53ts 39C kill	Imprint erasure	p53ts 32C tox	IkB signaling
Cc1ccn2c(Nc3ccc(C(C)C)cc3)c(-c3cccnc3)nc2c1	25µM*	-11%[10.9 µM]	-1%	?
Cc1ccc(CN2CCC(CNC(=O)c3cc4ccc5cccnc5c4[nH]3)CC2)cc1	13µM*	11%[10.9 µM]	?	?
O=C(Cn1nnc2sc3c(c2c1=O)CCCC3)Nc1ccc(F)c(Cl)c1	-26%	1%[10.9 µM]	-3%	?
O=C1CCNc2cc3ccccc3cc21	16µM*	-31%	?	?
COc1ccccc1OCCCSc1nc(-c2ccc(C(C)(C)C)cc2)nc2cc(=O)[nH]n12	15%	-9%[10.9 µM]	81%	?
CCCCNC(=O)CCC(=O)NNc1nc2ccccc2c2nc(C)nn12	-4%	-7%[10.9 µM]	2%	-1%
Cc1ccc(NC(=O)C(=O)NCC(c2cccnc2)N2CCOCC2)cc1Cl (configuration not stated)	20µM*	-11%[10.9 µM]	?	?
CCCCCn1c(SCC(=O)OCC)nc2cc(C(=O)NCc3ccco3)ccc2c1=O	6%	-8%	-2%	0%
Cc1cn2c(=O)cc(COc3cc(C)c(Cl)c(C)c3)nc2s1	-3%	20%[10.9 µM]	-7%	-2%
COc1ccc(CC(=O)Nc2cc(-c3nc4cccnc4s3)ccc2C)cc1	13µM*	-17%[10.9 µM]	?	0%
CCc1ccc(NC(=O)c2ccc3c(=O)n4nc(Nc5ccccc5C)sc4nc3c2)cc1	?	5%[10.9 µM]	13µM*	?
Cc1cccc(Cc2c(C)nc3nc(SCC(=O)NC4CCCCC4)nn3c2C)c1	-18%	-12%[10.9 µM]	4%	?
O=C(Cc1cc(=O)[nH]c(=O)[nH]1)NCC1CCCO1 (configuration not stated)	20µM*	-26%	-10%	?
O=C(NCC12CC3CC(CC(C3)C1)C2)c1cc2n(n1)C(C(F)(F)F)CC(c1ccco1)N2 (configuration not stated)	20µM*	-21%	-30%	4%
c1c2c(cc3sc(N4CCCCC4)nc13)OCO2	10µM*	2%	6.3µM*	?
COCc1cc(C)nc2sc3c(c12)NC(c1ccccc1C(=O)O)N(c1cccc(C(F)(F)F)c1)C3=O (configuration not stated)	1%	20%[10.9 µM]	0%	3%
O=C(Nc1nnc(SCC(=O)N2CCCc3ccccc32)s1)c1ccccc1	8.9µM*	.	.	.
Clc1ccc2c(c1)C1OCCC1C(c1ccco1)N2 (configuration not stated)	10µM*	.	7.9µM*	?
O=c1c2c(nc3c(-c4cccc5ccccc45)c[nH]n13)CCC2	-19%	?	?	?
COc1ccc2[nH]c3nc(SC(C)C)nnc3c2c1	10µM*	-30%	16µM*	?
CCC(C)C(=O)N1CCc2cc(-c3csc(N)n3)ccc21 (configuration not stated)	13µM*	-25%	10µM*	-2%
O=C(Oc1ccc2c(c1)OCO2)c1cccs1	-10%	-2%	-2%	0%
Cn1nc(C(=O)N2CCN(c3ccccc3)CC2)c2c1-c1ccccc1SC2	15%	-13%[10.9 µM]	22%	3%
CCOC(=O)c1ccc(N2C(=O)c3n[nH]c(-c4cccs4)c3C2c2ccc(C(C)C)cc2)cc1 (configuration not stated)	10µM*	-13%[10.9 µM]	?	?
CC(C)(C)OC(=O)N1CCC(c2c(C(=O)NCCN3CCC(Cc4ccccc4)CC3)cnn2-c2ccccc2)CC1	32µM*	-15%[10.9 µM]	?	-7%
COc1ccc(Nc2c3c(nc4ccc(NC(=O)/C=C/c5cc(OC)c(OC)c(OC)c5)cc24)CCCC3)cc1OC	10µM*	-36%[10.9 µM]	13µM*	?
C[C@@H]1CN(CCCn2c3ccccc3c3ccccc32)C[C@H](C)N1	25µM*	-24%	16%	?
CCOc1ccccc1N1CCN(Cc2cccc(OC)c2O)CC1	0%	-4%	-4%	?
